Data reported in PubChem BioAssay (NCI).
This is part of a sample that, as a whole, favours compounds with a hit. Of some 83,000 tested, about 20% had one in any assay.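 A percent growth of 40 corresponds to 60% growth inhibition; 0 means no net growth; -100 means all cells died. Active threshold: below 10.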 Active and inactive are the calls of the source.

Tests used:
Assay in all cases: NCI-60 one-dose screen, 48 h (100 = growth as untreated, 0 = no growth, -100 = all killed)
Settings in all cases: 10 µM unless noted
HCT-15 colon = system: HCT-15 colon
HT29 colon = system: HT29 colon
SNB-75 CNS = system: SNB-75 CNS
SNB-19 CNS = system: SNB-19 CNS
U251 CNS = system: U251 CNS
PC-3 prostate = system: PC-3 prostate
SK-MEL-5 melanoma = system: SK-MEL-5 melanoma
UACC-62 melanoma = system: UACC-62 melanoma
LOX IMVI melanoma = system: LOX IMVI melanoma
SK-MEL-28 melanoma = system: SK-MEL-28 melanoma

Measured: growth

CCCCCc1ccc(S(=O)(=O)Nc2cccc(-c3csc(NC(=O)CCCCCN4CCN(CCO)CC4)n3)c2)cc1
active: LOX IMVI melanoma -60.3%
inactive: HCT-15 colon 43.1% | HT29 colon 11.4% | SNB-75 CNS 98.5% | SNB-19 CNS 85.9% | U251 CNS 65.8% | PC-3 prostate 68.1% | SK-MEL-5 melanoma 66.1% | UACC-62 melanoma 87.6% | SK-MEL-28 melanoma 71.1%

Cc1[nH]c(C(=O)Nc2ccccc2OCc2cccc(C(=O)N3CCC[C@@H](N)C3)c2)c(Cl)c1Cl
active: HCT-15 colon -78.6% | HT29 colon -71.9% | SNB-75 CNS -96.3% | SNB-19 CNS -84.4% | U251 CNS -83.9% | PC-3 prostate -88.9% | SK-MEL-5 melanoma -97.7% | UACC-62 melanoma -90.8% | LOX IMVI melanoma -90% | SK-MEL-28 melanoma -84.6%

CS(=O)(=O)Nc1cc(-c2ccc3ncc(C#N)c(N[C@H](CO)c4ccccc4)c3c2)cnc1Cl
active: SK-MEL-5 melanoma -77.3%
inactive: HCT-15 colon 36.7% | HT29 colon 74.3% | SNB-75 CNS 36% | SNB-19 CNS 41.7% | U251 CNS 36.1% | PC-3 prostate 32.7% | UACC-62 melanoma 13.7% | LOX IMVI melanoma 26.9% | SK-MEL-28 melanoma 35.2%

COC(=O)C[Se]C(=O)Cc1c(C)n(C(=O)c2ccc(Cl)cc2)c2ccc(OC)cc12
inactive: HCT-15 colon 11.5% | SNB-75 CNS 73.5% | SNB-19 CNS 31.7% | U251 CNS 46.2% | PC-3 prostate 72.7% | SK-MEL-5 melanoma 44.9% | UACC-62 melanoma 69.6% | SK-MEL-28 melanoma 62.8%
active: HT29 colon 9.65% | LOX IMVI melanoma -54.9%

COc1ccc(/C=N/NC2=NC3C(S2)N(C)C(=O)N3C)cc1 (stereo not given)
inactive: HCT-15 colon 28.4% | SNB-19 CNS 34.6% | U251 CNS 27.2% | PC-3 prostate 32.1% | SK-MEL-5 melanoma 31.1% | UACC-62 melanoma 38.3% | LOX IMVI melanoma 32.7% | SK-MEL-28 melanoma 53.5%
active: HT29 colon 8.29% | SNB-75 CNS 8.09%

COc1ccc(NC(=O)Nc2ccc3c(ccn3C(=O)c3cccc(F)c3)c2)cc1
inactive: HCT-15 colon 71.6% | HT29 colon 64% | SNB-75 CNS 44% | SNB-19 CNS 80.8% | U251 CNS 54.4% | PC-3 prostate 77.4% | SK-MEL-5 melanoma 76.6% | UACC-62 melanoma 65.9% | LOX IMVI melanoma 57% | SK-MEL-28 melanoma 87.2%

NC(=O)c1cccc(C#CCNC[C@H]2C[C@@H](n3ccc4c(Cl)ncnc43)[C@H](O)[C@@H]2O)c1
inactive: HCT-15 colon 107% | HT29 colon 105% | SNB-75 CNS 87.7% | SNB-19 CNS 102% | U251 CNS 100% | PC-3 prostate 102% | SK-MEL-5 melanoma 101% | UACC-62 melanoma 96.1% | LOX IMVI melanoma 101% | SK-MEL-28 melanoma 102%

COc1ccc(C2c3sc4c(C)cccc4c3Oc3nc(CC(=O)Nc4ccccc4)[nH]c(=O)c32)cc1 (stereo not given)
inactive: HCT-15 colon 51.9% | HT29 colon 94.1% | SNB-75 CNS 39.4% | SNB-19 CNS 89% | U251 CNS 106% | PC-3 prostate 83.1% | SK-MEL-5 melanoma 76.9% | UACC-62 melanoma 63.2% | LOX IMVI melanoma 48.5% | SK-MEL-28 melanoma 76%

C=C1CC[C@@H]2[C@]3(C)COC(c4ccccc4)O[C@@H]3CC[C@@]2(C)[C@@H]1C/C=C1/C(=O)OC[C@H]1O (stereo not given in full)
inactive: HCT-15 colon 65.5% | HT29 colon 54.8% | SNB-75 CNS 100% | SNB-19 CNS 97% | U251 CNS 64.2% | PC-3 prostate 82.4% | SK-MEL-5 melanoma 94.7% | UACC-62 melanoma 85.7% | LOX IMVI melanoma 33.8% | SK-MEL-28 melanoma 107%

NC(N)=Nc1ccc(Oc2cccc(Nc3ccc(Br)c(C(F)(F)F)c3)c2)cn1
inactive: SK-MEL-5 melanoma 16.9%
active: HCT-15 colon -68.3% | HT29 colon -48.5% | SNB-75 CNS 9.31% | SNB-19 CNS -83.5% | U251 CNS -79.6% | PC-3 prostate -92% | UACC-62 melanoma -76.9% | LOX IMVI melanoma -87.6% | SK-MEL-28 melanoma -32.1%

CC[C@]12C=CCN3CC[C@@]4(c5cc(NC(=O)COc6cc(O)c7c(=O)cc(-c8ccccc8)oc7c6)c(OC)cc5N(C)[C@H]4[C@@](O)(C(=O)OC)[C@@H]1OC(C)=O)[C@@H]32
active: HCT-15 colon -69% | HT29 colon -61% | SNB-75 CNS -34.2% | SNB-19 CNS -54.3% | U251 CNS -87.5% | PC-3 prostate -88.7% | SK-MEL-5 melanoma -90.9% | UACC-62 melanoma -87.3% | LOX IMVI melanoma -93.2% | SK-MEL-28 melanoma -89%

Cc1nn(-c2ccccc2)c2ncnc(N/N=C/c3cccc(O)c3)c12
inactive: HCT-15 colon 22.8% | HT29 colon 81% | SNB-75 CNS 33.2% | SNB-19 CNS 49% | U251 CNS 40.8% | PC-3 prostate 42.6% | SK-MEL-5 melanoma 30.5% | UACC-62 melanoma 32.7% | LOX IMVI melanoma 29% | SK-MEL-28 melanoma 54.2%

NC(N)=Nc1ccc(Oc2cccc(Nc3cccc(C(F)(F)F)c3)c2)cn1
active: HCT-15 colon -64.9% | SNB-19 CNS 1.17% | U251 CNS -62.7% | PC-3 prostate -74.8% | UACC-62 melanoma -16.2% | LOX IMVI melanoma -90.3%
inactive: HT29 colon 14.6% | SNB-75 CNS 33.5% | SK-MEL-5 melanoma 31.4% | SK-MEL-28 melanoma 31.5%

NS(=O)(=O)c1ccc(Nc2nc(SCC(=O)c3ccc(Cl)cc3)nc3c2CCCC3)cc1
active: HT29 colon 8.57%
inactive: HCT-15 colon 22.1% | SNB-75 CNS 85.8% | SNB-19 CNS 65.9% | U251 CNS 51.3% | PC-3 prostate 31.4% | SK-MEL-5 melanoma 65.8% | UACC-62 melanoma 48.2% | LOX IMVI melanoma 23.6% | SK-MEL-28 melanoma 68.5%

CCCn1cnc2c(c1=N)C(c1ccc(OC)cc1)c1sc3c(C)cccc3c1O2 (stereo not given)
active: HT29 colon 7.24% | PC-3 prostate 6.95%
inactive: HCT-15 colon 14.6% | SNB-75 CNS 17.8% | SNB-19 CNS 24% | U251 CNS 20.6% | SK-MEL-5 melanoma 40.3% | UACC-62 melanoma 14.3% | LOX IMVI melanoma 25.1% | SK-MEL-28 melanoma 53.9%

NS(=O)(=O)c1ccc(Nc2nc(N/N=C/CCc3ccccc3)nc(Nc3ccccc3)n2)cc1
inactive: HCT-15 colon 105% | HT29 colon 107% | SNB-75 CNS 112% | SNB-19 CNS 104% | U251 CNS 104% | PC-3 prostate 104% | SK-MEL-5 melanoma 99.7% | UACC-62 melanoma 95.8% | LOX IMVI melanoma 95.4% | SK-MEL-28 melanoma 107%

O=C1[C@H]2Cc3c([nH]c4ccccc34)[C@@H](c3c(Cl)cccc3Cl)N2C(=O)CN1C1CCN(CC2CCCCC2)CC1
active: LOX IMVI melanoma -59.9%
inactive: HCT-15 colon 29.5% | HT29 colon 20.5% | SNB-75 CNS 100% | SNB-19 CNS 94.6% | U251 CNS 89.1% | PC-3 prostate 63.5% | SK-MEL-5 melanoma 83.7% | UACC-62 melanoma 94.3% | SK-MEL-28 melanoma 99.3%

COc1ccc(/C=C(\C#N)C(=O)N2c3ccccc3Sc3ccc(SC)cc32)cc1F
inactive: HCT-15 colon 94.9% | HT29 colon 103% | SNB-75 CNS 87.6% | SNB-19 CNS 90.4% | U251 CNS 92.9% | PC-3 prostate 88.9% | SK-MEL-5 melanoma 93% | UACC-62 melanoma 71.3% | LOX IMVI melanoma 88.8% | SK-MEL-28 melanoma 98.9%

O=C1CCC(N2C(=O)c3ccc(NS(=O)(=O)c4ccccc4OC(F)(F)F)cc3C2=O)C(=O)N1 (stereo not given)
inactive: HT29 colon 78.4% | SNB-75 CNS 58% | SNB-19 CNS 39.6% | U251 CNS 75.8% | PC-3 prostate 46.4% | SK-MEL-5 melanoma 45.9% | UACC-62 melanoma 93.3% | LOX IMVI melanoma 105% | SK-MEL-28 melanoma 66.8%
active: HCT-15 colon 7.77%

CCCn1cnc2c(c1=N)C(c1ccc(F)cc1)c1sc3c(C)cccc3c1O2 (stereo not given)
inactive: HCT-15 colon 18.5% | HT29 colon 57% | SNB-19 CNS 22.4% | U251 CNS 24.4% | PC-3 prostate 33.4% | SK-MEL-5 melanoma 24.8% | UACC-62 melanoma 27.7% | LOX IMVI melanoma 28.8% | SK-MEL-28 melanoma 45.1%
active: SNB-75 CNS -4.36%

CCN(CC)c1ccc2c(c1)Oc1nc(N)c(C#N)c(N)c1C2Sc1ccc(C)cc1 (stereo not given)
active: HCT-15 colon -83.8% | HT29 colon -23.5% | SNB-75 CNS -82.3% | SNB-19 CNS -97.4% | U251 CNS -78.5% | PC-3 prostate -88.5% | SK-MEL-5 melanoma -96.4% | UACC-62 melanoma -88.5% | LOX IMVI melanoma -92.2% | SK-MEL-28 melanoma -94.5%

Cn1cc(-c2cc(N)n3nc(-c4cn(C)c5ccccc45)cc3n2)c2ccccc21
inactive: HCT-15 colon 32% | HT29 colon 50.6% | SNB-75 CNS 112% | SNB-19 CNS 112% | U251 CNS 72.4% | PC-3 prostate 88.8% | SK-MEL-5 melanoma 92.7% | UACC-62 melanoma 92.9% | LOX IMVI melanoma 65.1% | SK-MEL-28 melanoma 95.1%

Cc1ccc(-c2cc3nc(C(Cl)Cl)nc(-c4ccco4)n3n2)cc1
inactive: HCT-15 colon 14.9% | SNB-75 CNS 66.8% | SK-MEL-5 melanoma 90.1% | UACC-62 melanoma 37.9% | LOX IMVI melanoma 92.2%
active: HT29 colon 0.475% | SNB-19 CNS 8.51% | U251 CNS 1.02% | PC-3 prostate 4.32% | SK-MEL-28 melanoma 5.86%

CCN(CC)c1cn(-c2ccc(S(N)(=O)=O)cc2)nn1
inactive: HCT-15 colon 105% | HT29 colon 97.9% | SNB-75 CNS 83% | SNB-19 CNS 102% | U251 CNS 100% | PC-3 prostate 101% | SK-MEL-5 melanoma 104% | UACC-62 melanoma 94.9% | LOX IMVI melanoma 106% | SK-MEL-28 melanoma 105%

COc1cccc(N2CCN(c3ncnc4c3[nH]c3ccc(F)cc34)C[C@H]2C)c1
active: SK-MEL-5 melanoma -62.3%
inactive: HCT-15 colon 68.4% | HT29 colon 70.4% | SNB-75 CNS 63.2% | SNB-19 CNS 68.7% | U251 CNS 67.9% | PC-3 prostate 38.2% | UACC-62 melanoma 40.5% | LOX IMVI melanoma 63.1% | SK-MEL-28 melanoma 50.7%

Nc1ncc(-c2ccc(NS(=O)(=O)c3ccc(Cl)c(Cl)c3)cc2)[nH]1
inactive: HCT-15 colon 94.6% | HT29 colon 107% | SNB-75 CNS 90.9% | SNB-19 CNS 87.7% | U251 CNS 92.3% | PC-3 prostate 76.5% | SK-MEL-5 melanoma 97.2% | UACC-62 melanoma 78.2% | LOX IMVI melanoma 89.5% | SK-MEL-28 melanoma 99.3%

CCn1c(SCC(=O)Nc2cccc(C(=O)/C=C/c3cc(OC)c(OC)c(OC)c3)c2)nc2ccccc2c1=O
active: HCT-15 colon -13.9% | HT29 colon 1.12% | SNB-75 CNS -4.22% | LOX IMVI melanoma -73.6%
inactive: SNB-19 CNS 39.9% | U251 CNS 30.1% | PC-3 prostate 46.8% | SK-MEL-5 melanoma 33.9% | UACC-62 melanoma 41.2% | SK-MEL-28 melanoma 77%
